Reference: PubChem BioAssay (NCATS)
Results filed as inconclusive are left out. Entries that show only a call come without a potency. The source made the active and inactive calls. Calls come from the whole dose curve; as a rule, active = well fitted inhibition curve with a large enough effect; inconclusive = small, poorly fitted or top-dose-only effect; inactive = no such curve, though single readings can be large or run the other way.

Experiment: qHTS for inhibitors of ER calcium dysfunction: SERCaMP assay screened against the NCATS CANVASS Library (AID 1347393); note: nearly all actives have a fitted effect of over 40% in size
Conditions: SH-SY5Y GLuc-SERCaMP (Gaussia luciferase released on ER calcium loss) secretion, thapsigargin, luminescence; series mostly up to 76.6 µM
How it was run: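 qHTS in SH-SY5Y reporter cells: 16 h compound pretreatment, 4 h thapsigargin, then secreted Gaussia luciferase measured by luminescence.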
Potency is the fitted concentration of half-maximal effect.

Compound	Potency
CN1CC[C@]23c4ccccc4N[C@H]1[C@]21CCN(C)[C@H]3Nc2ccccc21	inactive
Cc1cc(O)cc2c1C(=O)c1c(O)cc(O)cc1C2=O	inactive
CC[C@@H]1C[C@@]2(CC)OC(=O)[C@@]3(CC)[C@H](CC)[C@@H]1[C@@H]23	inactive
C[C@@]12CCC[C@@](C)(C(=O)O)[C@H]1CC[C@@]13C[C@@H](CC[C@H]12)[C@](C)(O)C3	inactive
O=C1OC(CCO)c2cccc(O)c21 (stereo not drawn)	inactive
C=C1C[C@]23C=CC(=O)[C@@](C)(CCCC(C)C(=O)N[C@@H](CO)C(=O)O)[C@@H]2C[C@@H]1CC3 (stereo partly drawn)	inactive
O=C1CC(c2ccc(O)cc2)Oc2cc(O)ccc21 (stereo not drawn)	30.5 µM (active)
C[C@@]12CCC[C@@](C)(C(=O)O)[C@H]1C[C@@H](O)[C@@]13C[C@@H](CC[C@@H]21)[C@](C)(O)C3	inactive
C=C[C@@]1(C)CC[C@@H]([C@H](C)C(C)=O)O1	inactive
C/C=C(/CO)C(=O)O[C@@H]1[C@H](O)[C@@H](C(=O)OC)O[C@@H]2C[C@H]3OC(n4cnc5c(N)ncnc54)[C@H](OC)[C@H]3O[C@@]12O (stereo partly drawn)	inactive
C/C=C/[C@H]1[C@H]2C(=O)c3c(O)c(C)c(O)c(C)c3[C@]1(C(=O)O)C(=O)C=C2C	inactive
C=C1[C@@]2(C)CC3C4(C)CCC(O)C(C)(C)C4CCC3(C)[C@]1(C(=O)OC)C(=O)C(C)(O)C2=O (stereo partly drawn)	8.6 µM (active)
CC1(C)CC[C@]2(CO)CC[C@]3(C)C(=CCC4[C@@]5(C)CC[C@H](O)C(C)(C)C5CC[C@]43C)C2C1 (stereo partly drawn)	inactive
